We go through 40 compounds from PubChem BioAssay (NCATS).

Records with an inconclusive call do not appear. Unmarked numbers belong to inactive results. Calls of active or inactive are those of the source. Calls follow the shape of the dose curve; as a rule, active = well fitted cell-killing curve with a large enough effect; inconclusive = small, poorly fitted or top-dose-only effect, or effect the other way; inactive = no such curve, though single readings can be large or run the other way.
Potency is read from the fitted curve at half-maximal effect.

A short description of the test: Quantitative High-Throughput drug screen in 47 multiple myeloma cell lines against the NCATS MIPE library collection: U266_ATCC cell viability assay (AID 1919864). Also: nearly all actives have a fitted effect of over 35% in size. The note with it: U266 myeloma viability, CellTiter-Glo ATP luminescence, 48 h; series mostly up to 45.8 µM; viability (% of DMSO control): at the top concentration. From the text:
PI: Beverly A. Mock Ph.D.
Laboratory of Cancer Biology and Genetics,
Center for Cancer Research, National Cancer Institute,
National Institute of Health, Bethesda, Maryland
Drug resistance and disease progression are common in multiple myeloma (MM) patients, underscoring the need for new therapeutic combinations. […] We hypothesized that effective combinations would reduce MYC expression and enhance p16 activity. […] These preclinical data identify potentially useful drug combinations for evaluation in drug-resistant MM and reveal potential mechanisms of combined drug sensitivity.
Described herein is the primary MIPE qHTS used to cherrypick compounds. Validated compounds were then further tested for potential synergistic activiy.
[1] Peat TJ, Gaikwad SM, Dubois W, Gyabaah-Kessie N, Zhang S, Gorjifard S, Phyo Z, Andres M, Hughitt VK, Simpson RM, Miller MA, Girvin AT, Taylor A, Williams D, D'Antonio N, Zhang Y, Rajagopalan A, Flietner E, Wilson K, Zhang X, Shinn P, Klumpp-Thomas C, McKnight C, Itkin Z, Chen L, Kazandijian D, Zhang J, Michalowski AM, Simmons JK, Keats J, Thomas CJ, Mock BA. Drug combinations identified by high-throughput screening promote cell cycle transition and upregulate Smad pathways in myeloma. Cancer Lett. 2023 Aug 1;568:216284. doi: 10.1016/j.canlet.2023.216284. Epub 2023 Jun 24. PMID: 37356470; PMCID: PMC10408729.
SEQUENCE No. (e.g., 1, 2, 3, etc.); […] (e.g., Cells, Incubation, Reagent, etc.); VALUE and DESCRIPTION.
1; Cells; 5 uL; white, solid bottom 1536-well Greiner assay plate.
2; Compounds; 23 nL; Kalypsis pin tool (Wako USA) equipped with a 1536-well pin head to transfer to the assay plates.
3; Incubation; 48 hours; 37C incubation.
4; Reagent;5uL; CellTiter Glo (Promega).
5; Detector; 425V; Luminescence; Viewlux PerkinElmer.
NOTES (numbers refer to Sequence numbers above)
1. The cell-based screening methods employed in this study were like those previously published. Briefly, the corresponding myeloma cell lines were screened in 1,536-well plates with 500 cells, 5-uL per well for inhibition of cell viability (assessed by measuring ATP levels with CellTiterGlo).
2. NCATS MIPE 4.0 library of approved and investigational drugs were added using the Kalypsis pin tool. Wells treated with DMSO only for 100% viability and media only for 0% viability were used as controls.
3. The assay plates were covered and incubated for 48 hours in a 37C, 5% CO2 incubator with controlled humidity.
4. After 48 hours, CellTilter-GloTM luminescent substrate mix (Promega) reagent was added to the assay plate and plates we incubated for 5 min at room temperature.
5. Signal was measured as median relative luminescence units on a ViewLux (PerkinElmer) multiplate reader.
[1] Heske CM, Davis MI, Baumgart JT, Wilson K, Gormally MV, Chen L, Zhang X, Ceribelli M, Duveau DY, Guha R, Ferrer M, Arnaldez FI, Ji J, Tran HL, Zhang Y, Mendoza A, Helman LJ, Thomas CJ. Matrix Screen Identifies Synergistic Combination of PARP Inhibitors and Nicotinamide Phosphoribosyltransferase (NAMPT) Inhibitors in Ewing Sarcoma. Clin Cancer Res. 2017 Dec 1;23(23):7301-7311. doi: 10.1158/1078-0432.CCR-17-1121. Epub 2017 Sep 12. PMID: 28899971; PMCID: PMC6636827.
Take `Clc1ccc2ncc(-c3cccc(NC4CNC4)n3)n2c1`: the Potency was 18.7 µM (active).

With `O=c1c2ccccc2nc2n1CCc1c-2[nH]c2ccccc12`, the “viability (% of DMSO control)” value was 115%.

For the compound `Cc1[nH]c2ccccc2c1CCNCc1ccc(C=CC(=O)NO)cc1`, the Potency is 0.132 µM (active).

As to `CN(c1ncccc1CNc1nc(Nc2ccc3c(c2)CC(=O)N3)ncc1C(F)(F)F)S(C)(=O)=O`, the Potency is 9.35 µM (active).

As for `CC(=O)Nc1sc2c(c1-c1nc3ccccc3s1)CNC2`, the Potency is 16.6 µM (active).

`O=C(Nc1cn[nH]c1-c1nc2ccc(CN3CCOCC3)cc2[nH]1)NC1CC1`: the Potency is 2.35 µM (active).

Regarding `CCN1CCN(CC(=O)Nc2ccc(-c3cccc4c(=O)cc(N5CCOCC5)oc34)c3sc4ccccc4c23)CC1`, the Potency was 18.7 µM (active).

Consider `Cc1ccc(C(N)=O)cc1Nc1nccc(-c2cn(C(C)C)c3cnccc23)n1`, for which the Potency was 8.33 µM (active).

For `CNC(=O)c1ccc(N2C(=S)N(c3cnc(C#N)c(C(F)(F)F)c3)C(=O)C23CCC3)cc1F`, the Potency is 0.662 µM (active).

`c1nc2nc(Nc3ccc(N4CCOCC4)cc3)nc(NC3CCCCC3)c2[nH]1`: the Potency is 16.6 µM (active).

In the case of `COc1cc(=C2C=c3ccccc3=N2)[nH]c1=Cc1[nH]c(C)cc1C`, the Potency was 5.26 µM (active).

Take `Cc1ccc(CN2CCNCC2)cc1NC(=O)CNc1ccc(F)c(F)c1`: the Potency was 29.6 µM (active).

Consider `CC1(C)CC(=O)c2c(C(F)(F)F)nn(-c3ccc(C(N)=O)c(NC4CCC(OC(=O)CN)CC4)c3)c2C1` (stereo not given), for which the Potency is 0.166 µM (active).

`CNc1nccc(-c2cccnc2Oc2cc(C(=O)Nc3cccc(C(F)(F)F)c3)ccc2C)n1`: the Potency was 16.6 µM (active).

As to `COc1cc2c(Nc3ccc(NC(=O)c4ccccc4)cc3)ncnc2cc1OCCCN1CCOCC1`, the Potency was 23.5 µM (active).

With `C1=CCOCc2cc(ccc2OCCN2CCCC2)Nc2nccc(n2)-c2cccc(c2)OCC1`, the Potency is 5.26 µM (active).

In the case of `CCC1=C[C@@H]2CN(C1)Cc1c([nH]c3ccccc13)[C@@](C(=O)OC)(c1cc3c(cc1OC)N(C)[C@@H]1[C@@](O)(C(=O)OC)[C@H](OC(C)=O)[C@]4(CC)C=CCN5CC[C@]31[C@@H]54)C2`, the Potency is 14.8 µM (active).

In the case of `CCOc1cc2ncc(C#N)c(Nc3ccc(F)c(Cl)c3)c2cc1NC(=O)C=CCN(C)C`, the Potency was 18.7 µM (active).

Regarding `CC[C@@H]1C(=O)N(C)c2cnc(Nc3ccc(C(=O)NC4CCC(N5CCN(CC6CC6)CC5)CC4)cc3OC)nc2N1C(C)C` (stereo not given in full), the Potency was 5.9 µM (active).

Regarding `Cc1cccc(C=NNc2cc(N3CCOCC3)nc(OCCc3ccccn3)n2)c1`, the Potency is 6.62 µM (active).

As to `Cc1ccc(NC(=O)C2(c3ccc4c(c3)OC(F)(F)O4)CC2)nc1-c1cccc(C(=O)O)c1`, the Potency was 0.0296 µM (active).

In the case of `Cn1c2cc(S(C)=O)sc2c2cnn(Cc3cccc(N)c3)c(=O)c21` (stereo not given), the “viability (% of DMSO control)” value was 142%.

Regarding `CC1(C)CCC(c2ccc(Cl)cc2)=C(CN2CCN(c3ccc(C(=O)NS(=O)(=O)c4ccc(N[C@H](CCN5CCOCC5)CSc5ccccc5)c(S(=O)(=O)C(F)(F)F)c4)cc3)CC2)C1`, the Potency is 14.8 µM (active).

On to `COc1cc(C(=O)N2CCC(N3CCN(C)CC3)CC2)ccc1Nc1ncc2c(n1)N(C)c1ccccc1C(=O)N2C`, for which the Potency was 2.09 µM (active).

As to `N#Cc1c(O)c2c(-c3ccc(-c4ccccc4O)cc3)csc2[nH]c1=O`, the “viability (% of DMSO control)” value was 147%.

Consider `Cc1ccc(C(=O)Nc2cccc(C(F)(F)F)c2)cc1-c1ccc2nc(NCCN3CCOCC3)ncc2c1`, for which the Potency was 14.8 µM (active).

In the case of `CC(C)[C@H](C(=O)Nc1ccc(C(=O)NO)cc1)c1ccccc1`, the Potency is 0.935 µM (active).

Regarding `O=C(O)C1(Cc2cccc(Nc3nccs3)n2)CCC(Oc2cccc(Cl)c2F)CC1` (stereo not given), the “viability (% of DMSO control)” value was 151%.

As for `COc1cccc2nc(-c3cccs3)nc(NN3C(=O)C=C(C)C3=O)c12`, the Potency is 0.118 µM (active).

`O=C(c1ccc(Nc2nccc(-c3cc4ccccc4s3)n2)cc1)N1CCC(N2CCCC2)CC1`: the Potency is 14.8 µM (active).

In the case of `Nc1nc(NCCNc2ncc(-n3ccnc3)c(-c3ccc(Cl)cc3Cl)n2)ccc1[N+](=O)[O-]`, the “viability (% of DMSO control)” value is 113%.

For `C#Cc1cccc(Nc2ncnc3cc(OC)c(OCCCCCCC(=O)NO)cc23)c1`, the Potency is 0.105 µM (active).

With `CC(C)c1cc(C(=O)N2Cc3ccc(CN4CCN(C)CC4)cc3C2)c(O)cc1O`, the Potency was 0.209 µM (active).

For `O=C(NC1CCNCC1)c1[nH]ncc1NC(=O)c1c(Cl)cccc1Cl`, the Potency was 0.187 µM (active).

In the case of `Cc1ccc(C(=O)Nc2ccc(CN3CCN(C)CC3)c(C(F)(F)F)c2)cc1C#Cc1cnc2cccnn12`, the Potency was 14.8 µM (active).

`O=C(O)Cn1nnc(-c2cc(N3CCC(Oc4cc(F)ccc4Br)CC3)no2)n1`: the “viability (% of DMSO control)” value is 138%.

Turning to `COc1c(N2C[C@@H]3CCCN[C@H]3C2)c(F)cc2c(=O)c(C(=O)O)cn(C3CC3)c12`, the “viability (% of DMSO control)” value was 136%.

For the compound `CCc1c2c(nc3ccc(O)cc13)-c1cc3c(c(=O)n1C2)COC(=O)[C@]3(O)CC`, the Potency was 0.743 µM (active).

Take `Cc1nc(Nc2n[nH]c3c2CN(C(=O)N[C@H](CN(C)C)c2ccccc2)C3(C)C)c2sccc2n1`: the Potency was 0.526 µM (active).

Regarding `NC(=O)c1c(OCc2c(F)cc(Br)cc2F)nsc1NC(=O)NCCCCN1CCCC1`, the Potency was 29.6 µM (active).
